# Test results from PubChem BioAssay (NCI).
# The panel holds about 83,000 compounds, 20% with a hit somewhere; the sample as a whole holds those more often.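 Single-concentration screen, 48 h exposure, 96-well plates. Endpoint: percent growth. Below 10 = active.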 A number with no mark means an inactive call. The source made the active and inactive calls.
# Tests used:
# Assay in all cases: NCI-60 one-dose screen, 48 h (100 = growth as untreated, 0 = no growth, -100 = all killed)
# Details in all cases: 10 µM unless noted
# [1] = system: HCT-15 colon
# [2] = system: HT29 colon
# [3] = system: SNB-75 CNS
# [4] = system: SNB-19 CNS
# [5] = system: U251 CNS
# [6] = system: PC-3 prostate
# [7] = system: SK-MEL-5 melanoma
# [8] = system: UACC-62 melanoma
# [9] = system: LOX IMVI melanoma
# [10] = system: SK-MEL-28 melanoma
# [11] = system: SK-MEL-2 melanoma
# [12] = system: SN12C renal
# [13] = system: UO-31 renal
# [14] = system: TK-10 renal
# [15] = system: ACHN renal
# [16] = system: CAKI-1 renal
# [17] = system: A498 renal
# [18] = system: CCRF-CEM leukemia
# [19] = system: MOLT-4 leukemia
SMILES,growth [1],growth [2],growth [3],growth [4],growth [5],growth [6],growth [7],growth [8],growth [9],growth [10],growth [11],growth [12],growth [13],growth [14],growth [15],growth [16],growth [17],growth [18],growth [19]
N#Cc1ccc(-c2ccc(COc3ccc(CC4SC(=O)NC4=O)cc3)cc2)cc1 (centres undefined),63.6%,103%,67.8%,63.3%,63%,54.4%,-18.3% (active),51.4%,48.5%,79%,56.9%,74.4%,48.1%,85.9%,52.4%,48.1%,99.7%,61.5%,37.8%
Cc1cccc(C[C@H](NC(=O)Nc2ccc(C)cc2F)C(=O)N[C@@H]2C(=O)N3C[C@H](O)C[C@H]3C(=O)N3CCN(C)C[C@H]3C(=O)N[C@@H](C)C(=O)N3C[C@H](C)C[C@H]3C(=O)O[C@H]2C)c1,105%,33.8%,23.6%,22.7%,26.5%,22.6%,66.3%,31.4%,38.5%,47.9%,39.9%,21.5%,93%,94.1%,106%,82.1%,32.8%,62.5%,40.4%
COC(=O)c1cc2c(=O)[nH]cc3c2c(n1)CCC3,113%,105%,104%,96.2%,103%,93.6%,104%,107%,104%,105%,95.2%,97.2%,75.4%,106%,105%,97.4%,104%,103%,100%
O=C(NCCCNC(=O)OCc1ccc2cccc(O)c2n1)OCc1ccc2cccc(O)c2n1,1.71% (active),17%,28.4%,54.6%,39.8%,56.6%,61.5%,39.6%,-73.2% (active),64.3%,71.3%,40.4%,26.9%,49.6%,19.8%,21%,60.9%,6.81% (active),21.7%
Cn1c(=O)c(C#N)c(-c2ccco2)n2c(S(=O)(=O)Cc3ccccc3)nnc12,78.3%,92.5%,97.8%,115%,82.8%,112%,90.1%,75.5%,92.3%,99.1%,58.5%,110%,41.4%,78.3%,65.9%,82.4%,84.8%,77.4%,102%
O=C1NC(=O)C(Cc2ccccc2)(Cc2ccccc2)N1,102%,94.1%,85.2%,95.2%,101%,83.2%,94.3%,97%,89.4%,119%,102%,97.9%,93.6%,89.4%,109%,92.1%,102%,92.4%,90.5%
Cc1ncc(C(=O)Nc2ccc(CN3CCN(C)CC3)c(C(F)(F)F)c2)cc1C#Cc1c(N)ncc2ccc(C#N)cc12,28%,11.9%,56.4%,77.5%,68.5%,48.7%,16.2%,22.5%,-62.4% (active),23.7%,39.7%,32.9%,19.3%,37%,12.3%,16.1%,6.65% (active),38.1%,37.3%
CC(C)CSc1ncnc2nc[nH]c12,97.2%,99.5%,101%,93.8%,103%,81.7%,95.6%,84.8%,98%,101%,107%,94.7%,93.9%,82.4%,90.3%,98.6%,87.5%,86.8%,128%
C=C(C)[C@@H]1CC[C@]2(C(N)=O)CC[C@]3(C)[C@H](CC[C@@H]4[C@@]5(C)C/C(=C/c6cccnc6)C(=O)C(C)(C)[C@@H]5CC[C@]43C)[C@@H]12,14.9% [100 µM],-45.3% [100 µM] (active),40.6% [100 µM],27.8% [100 µM],9.19% [100 µM] (active),11.7% [100 µM],-61.9% [100 µM] (active),-1.04% [100 µM] (active),-41.5% [100 µM] (active),-8.42% [100 µM] (active),-47.4% [100 µM] (active),18.5% [100 µM],10.2% [100 µM],23.5% [100 µM],7.09% [100 µM] (active),8.38% [100 µM] (active),17.3% [100 µM],7.08% [100 µM] (active),2.39% [100 µM] (active)
Cc1ccc(Oc2c(/C=N/NC(=O)Cn3c(=O)sc4ccccc43)c(C)nn2-c2ccccc2)cc1,42.2%,31.3%,53.4%,61.5%,42.9%,35.8%,37.7%,52.7%,64.7%,93.5%,75.5%,29.5%,25.8%,62.4%,43.2%,28.8%,78.2%,40.8%,8.72% (active)
NS(=O)(=O)c1ccc(CCN2C(=O)/C(=C\c3ccccc3)C=C2c2ccc(Cl)cc2)cc1,99.2%,107%,59.3%,87%,98.9%,90%,98.7%,81.9%,99.8%,101%,102%,90.6%,65.8%,113%,97%,65.1%,65.6%,101%,94.8%
COc1ccc(C2CC(c3cc(OC)c(OC)c(OC)c3)=NN2C(C)=O)cc1OCC(=O)Nc1nc2ccc(C(F)(F)F)cc2s1 (centres undefined),76.2%,79.8%,37%,74.2%,67%,67.8%,15.1%,52.5%,32.5%,65.5%,92.3%,63%,39.5%,57.1%,40.4%,57.9%,54.1%,72.5%,60%
Cn1cc(-c2noc(-c3cn(C)c4ncc(F)cc34)n2)c2cc(Br)ccc21,76%,47.3%,61.2%,75.9%,29.4%,75.3%,83.9%,76.1%,70.7%,83.7%,103%,60.2%,79.8%,46.5%,40.3%,53.5%,91.9%,80.8%,71.1%
O=S(=O)(NCCNc1nccc(-c2c(-c3cccc(F)c3)nc3occn23)n1)c1ccc(C(F)(F)F)cc1,95.5%,62.3%,59.6%,98%,92%,55.2%,92%,76.2%,95.8%,78.7%,92.2%,84.8%,57.1%,97.5%,87.7%,68.9%,78%,84%,52.9%
CC1=CCc2ccccc21,109%,95.7%,83.9%,101%,103%,86.2%,101%,86.2%,105%,104%,140%,88%,–,103%,98.6%,87.7%,89.9%,94.3%,97%
